The record followed here is PubChem BioAssay (EPA / NIEHS).

Activity calls are given as the source filed them. How the source made its calls: active means hit-call score of the fitted dose curve at least 0.9, where 1 is the maximum; inactive means score below 0.9.

The AC50 is the concentration giving half of the maximal activity seen.

Chain of Hypoxia-inducible factor 1-alpha (Homo sapiens) (Q16665 whole entry, looked up): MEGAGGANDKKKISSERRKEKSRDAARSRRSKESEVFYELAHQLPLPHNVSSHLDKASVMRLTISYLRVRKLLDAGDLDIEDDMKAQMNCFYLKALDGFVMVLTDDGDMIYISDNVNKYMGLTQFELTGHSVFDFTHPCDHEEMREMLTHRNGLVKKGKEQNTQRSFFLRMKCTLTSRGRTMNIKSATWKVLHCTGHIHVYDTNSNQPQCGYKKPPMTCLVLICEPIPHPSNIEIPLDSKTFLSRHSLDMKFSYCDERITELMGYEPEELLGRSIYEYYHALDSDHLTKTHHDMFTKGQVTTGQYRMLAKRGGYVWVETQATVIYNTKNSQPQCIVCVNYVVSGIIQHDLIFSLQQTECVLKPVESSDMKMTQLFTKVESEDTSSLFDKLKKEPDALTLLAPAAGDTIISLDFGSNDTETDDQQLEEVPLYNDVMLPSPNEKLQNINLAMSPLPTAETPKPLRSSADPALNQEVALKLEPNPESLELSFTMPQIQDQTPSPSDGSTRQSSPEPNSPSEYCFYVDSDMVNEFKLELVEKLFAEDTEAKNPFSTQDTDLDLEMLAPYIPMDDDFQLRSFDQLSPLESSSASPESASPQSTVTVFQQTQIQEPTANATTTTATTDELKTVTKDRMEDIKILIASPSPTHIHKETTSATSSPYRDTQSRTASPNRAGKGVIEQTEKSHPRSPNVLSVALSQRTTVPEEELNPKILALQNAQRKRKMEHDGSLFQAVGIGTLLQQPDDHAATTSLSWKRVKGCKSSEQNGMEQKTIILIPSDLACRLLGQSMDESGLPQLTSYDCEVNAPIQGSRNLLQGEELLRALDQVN

The assay concerns the target Hypoxia-inducible factor 1-alpha (Homo sapiens) (UniProt Q16665). Kind of assay: ATG_HIF1a_CIS: Attagene CIS-FACTORIAL HepG2 Assay for human Hypoxia Inducible Factor 1 (HIF1A) (AID 2282951). The note with it: HepG2 Attagene cis-factorial HIF1a reporter transcription; actives raise or lower the signal. The protocol:
ATG_CIS is a cell-based, multiplexed-readout assay that uses HepG2, a human liver cell line, with measurements taken at 24 hours after chemical dosing in a 24-well plate.ATG_HIF1a_CIS is one of 52 assay component(s) measured or calculated from the ATG_CIS assay. It is designed to make measurements of mRNA induction, a form of inducible reporter, as detected with fluorescence intensity signals by Reverse transcription polymerase chain reaction (RT-PCR) and Capillary electrophoresis technology.Data from the assay component ATG_HIF1a_CIS was analyzed into 1 assay endpoint. This assay endpoint, ATG_HIF1a_CIS, was analyzed with bidirectional fitting relative to DMSO as the negative control and baseline of activity. Using a type of inducible reporter, measures of mRNA for gain or loss-of-signal activity can be used to understand the reporter gene at the transcription factor-level as they relate to the gene HIF1A. Furthermore, this assay endpoint can be referred to as a primary readout, because this assay has produced multiple assay endpoints where this one serves a reporter gene function. To generalize the intended target to other relatable targets, this assay endpoint is annotated to the dna binding intended target family, where the subfamily is basic helix-loop-helix protein.
Human liver HepG2 cells are transiently transfected with multiple reporter transcription units (MRTUs) in 6-well plates using FuGene 6 reagent (Roche; 3 ml FuGene/1 mg DNA). The MRTU constructs are regulated by a cis-regulating element (promoter). […] A major difference between the CIS and TRANS system is that in CIS activities of endogenous TFs are measured, whereas the TRANS assay evaluates changes in activities of exogenous, chimeric NR-Gal4 proteins. […] At the end of 24 hour incubation, total RNA was isolated using TriZol reagent (Invitrogen). The isolated RNA is then reverse-transcribed using oligo(dT) primer and Mo-MLV reverse transcriptase (Invitrogen) with DNAse I (Ambion) treatment for 30 min. The one-tenth of the produced cDNA was amplified by PCR using Taq DNA polymerase (Invitrogen) and two reporter sequence-specific primers. The PCR products were fluorescently labeled by primer extension with 6-arboxyfluorescein (6-FAM) 5'-labeled reporter sequence-specific primer (2 min at 95 C, 20 s at 68 C and 10 min at 72 C) and these products were digested with 5U of HpaI (New England Biolabs) for 2h at 37 C. The fragments were purified using Qiaquick PCR columns (Qiagen), analyzed on an ABI 3130xL genetic analyzer (Applied Biosystems) with peak positions identified by using a set of X-rhodamine (ROX)-labeled MapMarker1000 molecular weight standards (BioVentures). The raw capillary electrophoresis data was processed using Attagraph software (Attagene).
Take `C1=CC2C3C=CC(C3)C2C1` (stereo not given): the outcome was inactive.

Take `CC1(C)CCC[C@]2(C)[C@H]3CCO[C@]3(C)CC[C@@H]12`: the outcome was inactive. Turning to `CCCC(=O)OCCc1ccccc1`, the compound was called inactive. As for `[Cl][Au]([Cl])[Cl]`, the call was inactive. With `COc1ccc(COC(C)=O)cc1`, the outcome was inactive.

On to `CCCCSCCCC`, for which the result was inactive. As to `CC(=O)C1(C)CC2=C(CCCC2(C)C)CC1C` (stereo not given), the compound was called inactive. In the case of `CCCCCCC(C)Nc1ccc(Nc2ccccc2)cc1` (stereo not given), the outcome was inactive. Turning to `N#Cc1cscn1`, the call was inactive.

Regarding `C=CCCC(=O)/C=C/C1C(C)=CCCC1(C)C` (stereo not given), the compound was called inactive. Same read-out and setting: the result for `CS(=O)(=O)OCCCCOS(C)(=O)=O` reads “inactive”; that for `O=C(O)CCCCCCCCC(=O)O`, “inactive”. With `O=C1NC2NC(=O)NC2N1` (stereo not given), the compound was classed as inactive. For `NC(=S)NNC(N)=S`, the compound was classed as inactive.

Regarding `NCCNc1cccc2ccccc12`, the AC50 was 100 µM (active). On to `c1ccc2cc(Nc3ccc(Nc4ccc5ccccc5c4)cc3)ccc2c1`, for which the result was inactive. For the compound `CCCCCCCC(=O)OCCCCCC`, the result was inactive. For `CCCCCCCCCCCC(=O)OC[C@@H](O)[C@H]1OC[C@H](O)[C@H]1O`, the compound was classed as inactive. `O=C(Nc1ccc2c(c1)Cc1ccccc1-2)C(F)(F)F`: the AC50 is 22.6 µM (active). With `CC(=O)c1c(C)c([N+](=O)[O-])c(C(C)(C)C)c([N+](=O)[O-])c1C`, the compound was classed as inactive. Take `COc1ccc(N=Nc2cc(C)c(N=Nc3ccc(S(=O)(=O)O)cc3)cc2OC)cc1`: the compound was called inactive.

On to `Nc1ccn([C@H]2CS[C@@H](CO)O2)c(=O)n1`, for which the compound was classed as inactive. Same read-out and setting: then `COc1ccc(CCO)cc1`, with “inactive”; and `OC[C@H]1O[C@@H](Oc2ccc(O)cc2)[C@H](O)[C@@H](O)[C@@H]1O`, with “inactive”. Turning to `CCCCCCCC/C=C\CCCCCCCC(=O)OCC`, the compound was called inactive.

As to `COC(=O)c1ccc(C)cc1C1=NC(C)(C(C)C)C(=O)N1` (stereo not given) (tested in a mixture with another compound), the result was inactive. `CCC(Cl)C(Cl)C(Cl)CC(Cl)C(Cl)C(C)Cl` (stereo not given): the call was inactive. On to `CCOC(=O)CN`, for which the compound was classed as inactive.

As for `CC(=O)c1ccccn1`, the outcome was inactive. As for `Cc1ccc(-c2ccccc2)cc1`, the call was inactive. `CCCSc1ccc2nc(NC(=O)OC)[nH]c2c1`: the result was inactive. Take `c1ccc(Oc2ccccc2)cc1`: the compound was called inactive.

As for `CC1(C)O[C@@H]2C[C@H]3[C@@H]4CCC5=CC(=O)C=C[C@]5(C)[C@@]4(F)[C@@H](O)C[C@]3(C)[C@]2(C(=O)CO)O1`, the call was inactive. With `CCOc1ccc(N=Nc2ccc(C=Cc3ccc(N=Nc4ccc(OCC)cc4)cc3S(=O)(=O)O)c(S(=O)(=O)O)c2)cc1`, the compound was classed as inactive. For the compound `CC1C2CC(CC2C2CCCC(O)C2)C1(C)C` (stereo not given), the outcome was inactive. Regarding `Nc1c(Cl)cc(Cl)cc1[N+](=O)[O-]`, the call was inactive. In the case of `CCCCCCCCCCCCCCCC(=O)OC/C=C(C)/C=C/C=C(C)/C=C/C1=C(C)CCCC1(C)C`, the compound was classed as inactive. Regarding `CC/C=C\CC/C=C/CO`, the compound was called inactive. Turning to `CCCCCCCCCC(C)C=O` (stereo not given), the compound was called inactive. As for `COc1cccc(OC)c1O`, the call was inactive.
